This note sets out measurements from article PMC5540273 (PLoS ONE, 2017).

What all share (settings): concentration: 1 μM, replicates: in singlicate; n = 1
Assay [1] relates to MAP3K4.
Assay [2] concerns MAP4K2.
Assay [3] deals with MAP4K3.
Assay [4] deals with MAP4K4.
Assay [5] deals with MAP4K5.
Assay [6] relates to MAPKAPK2.
Assay [7] deals with MAPKAPK5.
Assay [8] deals with MARK1.
The subject of assay [9] is MARK2.
Assay [10] has as its system MARK3.

Structures are written as SMILES.
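Note: KINOMEscan kinase panel screen.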

For `COc1ccc(-c2coc3ccc(-c4nnc(SCc5cccc(C#N)c5)o4)cc23)cc1`, the “%Inh” value is 11% in assay [1]; 0% in assay [2]; 13% in assay [3]; 13% in assay [4]; 12% in assay [5]; 0% in assay [6]. In addition, the “%Inh” value is 18% in assay [7], 20% in [8], 18% in [9] and 10% in assay [10].
For `CCc1ccc(-c2ccc3c(c2)-c2nn(C)cc2S(=O)(=O)N3C)cc1`, the “%Inh” value in assay [1] was determined as 1%; in assay [2] it was 0%; in [3] it was 0%; in [4], 19%; in assay [5], 22%; in assay [6], 0%. For the same compound, the “%Inh” value in assay [7] was found to be 0%; in [8] it was 24%; in [9], 0%; in assay [10] it was 0%.
As to `COc1ccc(CNC(=O)NC2CCN(c3ccnc(Nc4ccc(F)cc4)n3)C2)cc1` (stereo not drawn) [GSK1379706], the “%Inh” value in [1] is 0%; in assay [2], 0%; in assay [3] it was 0%; in assay [4], 3%; in [5], 2%; in assay [6] it was 24%. Further, the “%Inh” value is on record as 2% in assay [7], 0% in assay [8], 0% in assay [9] and 4% in assay [10].
